Assay outcomes deposited in PubChem by several laboratories.
KKLEB cytotox = counter-screen for CF NF-kB inhibitors: cytotoxicity | AID 602141 | KKLEB CF airway cells viability, ATPlite luminescence, overnight; stronger effect = lower value; cells stimulated with P. aeruginosa culture filtrate | 0.36% of 360,000 active | activity change (cytotoxicity), % at 5 µM;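 active = corrected activity change at or below -50% at 5 µM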
Peg3 prom inh = inhibitors of Peg3 promoter; HeLa PEG-Prom luciferase reporter, luminescence, overnight; inhibition, % at 20 µM; 1.7% of 360,000 active; AID 588405;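 active = inhibition of at least 50% at 20 µM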
HIF-2a block = blocks HIF-2a reporter activity; 786-0 RCC cells HIF-2a reporter, luciferase luminescence, overnight; inhibition, % at 18.8 µM; AID 624352; 0.72% of 360,000 active;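 active = inhibition of the luminescence signal of 40% or more relative to plate controls, in a single-dose primary screen at 18.75 µM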
CF NFkB inh = blocks PAF-induced NF-kB reporter in cystic fibrosis cells; KKLEB NF-kB-GFP reporter, GFP fluorescence overnight; inhibition, % at 5 µM; 0.86% of 360,000 active;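 active = at least 50% inhibition at 5 µM, scaled per plate between neutral and stimulator controls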;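 note: PAF is a Pseudomonas aeruginosa culture filtrate used as stimulus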
LMP1 NFkB inh = inhibitors of Epstein-Barr LMP1-induced NF-kappaB reporter; LMP1-induced NF-kappaB luciferase reporter cells, luminescence; inhibition, % at 12.5 µM; 0.69% of 350,000 active; AID 504558; in the data active = inhibition above about 41%
Shn3 3UTR inh = inhibitors of Schnurri-3 3'UTR reporter in osteoblasts; Clone20 osteoblast Shn3 3'UTR firefly luciferase, 24 h; inhibition, % at 12.5 µM; 0.52% of 360,000 active; AID 588674;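 active = mean inhibition of at least 75% with every replicate also reaching 75%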
Numbers stand for hits; i = inactive; nt = no result shown. Compounds with a hit are over-represented: about 2.9% of the library has one in this group of screens.

SMILES	KKLEB cytotox	Peg3 prom inh	HIF-2a block	CF NFkB inh	LMP1 NFkB inh	Shn3 3UTR inh
CCOC(=O)c1cc(-c2ccccc2)n(CC(=O)Nc2ccc(OC)c(OC)c2)c1C	i	i	i	i	i	i
O=C(CCN1C(=O)/C(=C/c2ccccc2Cl)SC1=S)N1CCCC1	i	73.4	i	53.2	i	i
Cc1cccc(NC(=O)[C@H](NC(=O)[C@@H]2Cc3ccccc3CN2)c2ccccc2)c1	i	i	i	i	i	i
O=c1cc(CNc2ccc(Br)cc2)nc2sccn12	i	i	i	i	i	i
Nc1ccn([C@@H]2O[C@H](C(=O)N(CCC3=CCCCC3)CC3CC3)[C@@H](O)[C@H]2O)c(=O)n1	i	i	i	i	nt	i
CC(NC(=O)/C(C#N)=C/c1ccc([N+](=O)[O-])o1)c1ccccc1 (stereo unspecified)	i	103	78	i	i	94
COC(=O)c1[nH]c2cccc(Cl)c2c1NC(=O)CN(C)C1CCCCC1	i	i	i	i	i	i
COc1ccc(-c2cc(-c3ccc(OC)cc3)c(C#N)c(SC)n2)cc1	i	i	i	50.1	i	i
COC(=O)/C(=C\c1cc(OC)c(OC)c(OC)c1)c1nc2ccccc2[nH]1	i	i	i	i	i	i
O=C(Nc1ccc([N+](=O)[O-])cc1)C(c1ccccc1)c1ccccc1	i	52	i	i	i	i
COc1cc(-c2cc(NC=O)c3ncc(-c4ccc(F)cc4)n3c2)cc(OC)c1OC	i	i	i	i	nt	i
CCc1ccccc1C1C(=O)c2ccccc2C1=O	i	i	i	i	i	i
CCC(C)NC(=O)C1(O)c2ccccc2NC(=O)N1c1ccc(C)c(C)c1 (stereo unspecified)	i	i	i	i	i	i
O=C(CSc1nc2c(c(=O)[nH]1)CCC2)Nc1ccccc1Cl	i	i	i	i	i	i
CC(C)CCNC(=O)c1ccc(CSCc2cccc(F)c2)o1	i	i	i	i	i	i
CCOc1ccc(NS(=O)(=O)c2cc(C(=O)NCCN3CCOCC3)ccc2C)cc1	i	i	i	i	i	92
O=C1C=C(NCCc2cc(Br)c(O)c(Br)c2)C(=O)c2ncccc21	i	93	i	76	i	94
CCOc1ccc(-c2[nH]ncc2Oc2ccccc2OCC)c(O)c1	i	55	i	i	i	i
Nc1nc2c(ncn2[C@@H]2O[C@H](CNCc3ccc(Oc4cc(-n5cccn5)ncn4)cc3)[C@@H](O)[C@H]2O)c(=O)[nH]1	i	i	i	i	nt	i
CC1C=CC=CC=CC=CC=CC=CC=CC(OC2OC(C)C(O)C(N)C2O)CC2OC(O)(CC(O)CC(O)C(O)CCC(O)CC(O)CC(=O)OC(C)C(C)C1O)CC(O)C2C(=O)O (stereo unspecified)	i	i	i	55	i	i
Cc1cccc(CSc2nc3c(c(-c4cccs4)c2C#N)CN(C)CC3)c1	i	i	i	i	i	i
Cc1cc(N2CCN(C)CC2)nc2ccc(NC(=S)NCCN3CCc4ccccc4C3)cc12	i	60.6	i	i	i	i
O=C(O)c1ccc(CNCc2ccc(Cl)cc2)cc1	i	i	i	i	i	i
COC(=O)c1c(O)ccc(Oc2ccccc2)c1C(=O)OC	i	i	i	i	47	i
Cc1ccc2nc(Cl)c3cc(C(=O)N(CCN(C)C)Cc4ccco4)sc3c2c1	i	93	i	i	i	i
SMILES	KKLEB cytotox	Peg3 prom inh	HIF-2a block	CF NFkB inh	LMP1 NFkB inh	Shn3 3UTR inh
CCc1nc2ccc(C(=O)NCCc3c[nH]c4ccccc34)cn2c1N(C)CCCc1ccccc1	i	61	i	i	nt	i
Oc1ccc(N=Nc2n[nH]c(-c3ccc(Br)cc3)n2)cc1	i	86	i	i	i	i
COc1ccccc1C(=O)O/N=C(\N)c1ccccn1	i	i	i	i	i	i
O=C1OC(c2cc(Br)c(O)c(Br)c2)c2ccccc21 (stereo unspecified)	i	i	i	i	i	i
CCC1C(=NO)C(CC)C(c2ccccc2)NC1c1ccccc1 (stereo unspecified)	i	64	i	i	i	i
CN[C@@H]1CC[C@H](c2ccc(Cl)c(Cl)c2)c2ccccc21	nt	91	i	i	i	i
S=C(NCCCN1CCOCC1)N1CCN(c2nc(-c3ccc(Cl)cc3)cs2)CC1	i	75	i	i	44	i
O=C(NC(c1ccc(Cl)cc1)c1ccccn1)C1CCN(CCOc2ccc(Cl)cc2Cl)CC1 (stereo unspecified)	i	99.6	i	i	nt	i
CCCn1c(NC(=O)c2cccc(S(=O)(=O)N3CCCC3)c2)nc2ccccc21	i	97	i	74	i	i
CCOc1cc2[nH]c(=O)n(Cc3ccc(C(=O)NCCCN4CCC(C)CC4)cc3)c(=O)c2cc1OCC	i	82.2	i	i	i	i
CCOc1ccc2ccccc2c1C(=O)NCC(c1ccc(N(C)C)cc1)N(C)C (stereo unspecified)	i	i	i	i	i	i
O=[N+]([O-])c1ccc(N2CCN(Cc3cccc([N+](=O)[O-])c3)CC2)cc1	i	i	i	i	54	i
CCOC(=O)c1cnc(SCC(=O)Nc2sc(C)c(C)c2C#N)nc1N	-50	i	i	i	i	i
CSc1ccc(CN(C)C(=O)CNC(=O)c2ccc3c(c2)OCO3)cc1	i	i	i	i	i	i
OCCNc1c2ccccc2nc2c(F)c(F)c(F)c(F)c12	i	101	97	i	i	i
Cc1cccc(N(Cc2ccccc2)C(=O)CCl)c1	-107	59	i	96	i	i
COc1cccc(NC(=O)C2CCOC2=O)c1 (stereo unspecified)	i	i	i	i	nt	i
Nc1nnc(-c2cc3ccccc3oc2=O)s1	i	i	i	i	i	i
O=C(/C=C/Nc1ccc(Br)cc1F)c1ccco1	-65	i	i	i	i	i
Cc1ccc(NC2=CC(=O)C(=O)c3ccccc32)cc1	i	i	i	59	i	i
Nc1cccc(-c2cc3ccccc3oc2=O)c1	i	i	41	i	i	i
C[C@@H](NC(=O)[C@@H]1CCCN1C(=O)[C@@H]1CCCN1C(=O)c1ccccc1)c1ccccc1	nt	nt	i	nt	nt	nt
C=CCOC(=O)c1[nH]c2c(c1C)C(=O)CC(c1cc(OC)c(OC)c(OC)c1)C2 (stereo unspecified)	i	i	i	i	i	88
COc1ccccc1-c1nnc(SC(C(=O)c2c[nH]c3ccccc23)c2ccccc2)n1C (stereo unspecified)	i	54	i	i	i	i
O=C(Cc1ccccc1[N+](=O)[O-])NCC1(c2cccc3c2OCO3)OCCO1	i	i	i	i	46	i
